Reference: PubChem BioAssay
For some of these results: Potency and affinity values are given separately. Activity calls are given as the source filed them. Unless noted, how the calls were made is not given here.

Key:
[1] = antimalarial activity against Dd2 strain (AID 2302;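 active means growth inhibition above 50% at the single 2 µM test dose, taken to imply half-maximal potency below 2 µM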;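 further: 0% = DMSO untreated growth and 100% = chloroquine plus artemisinin killed control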); conditions: P. falciparum Dd2 in RBCs, LDH growth readout, 72 h; at 2 µM; active compounds read high
[2] = HepG2 cytotoxicity, primary screen, cytotoxicity control for P. falciparum antimalarial project, cell-based, ATP luminescence (AID 2303;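 active means inhibition above 50%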;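 further: 0% = DMSO wells and 100% = digitonin-killed cells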); conditions: HepG2 viability, 24-48 h, at 10 µM, active compounds read high
[3] = biological target: L-lactate dehydrogenase (Plasmodium falciparum (isolate CDC / Honduras)) (UniProt Q27743); assay: PfLDH activity inhibition – cell lysate, 3D7 strain, counter-screen for P. falciparum growth inhibition project (AID 2304);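 further: 0% = vehicle and 100% = reference inhibitor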; conditions: P. falciparum 3D7 crude extract, LDH APAD/NBT absorbance; at 2 µM; active compounds read high
[4] = inhibition of 3D7 malaria parasite growth – strain 3D7 (AID 2306);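 further: 0% = DMSO wells and 100% = chloroquine plus artemisinin control wells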; conditions: P. falciparum 3D7 erythrocytic growth, LDH absorbance, 72 h; at 2 µM; active compounds read high
[5] = biological target: Calcium-dependent protein kinase 1 (Plasmodium falciparum (isolate 3D7)) (UniProt P62344); assay: PfCDPK1 kinase inhibitors, biochemical, TCAMS library (AID 1159585; cut-off not given, nearly all actives have IC50 up to about 0.98 µM;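 further: inhibitors leave more ATP so luminescence rises with inhibition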); conditions: recombinant PfCDPK1, Kinase-Glo ATP depletion luminescence
[6] = biological target: Plasmodium falciparum protein kinase 6 (PK6, PF3D7_1337100) (UniProt Q8IDW1); assay: PfPK6 kinase inhibitors, biochemical, TCAMS library (AID 1159586); conditions: recombinant PfPK6, Kinase-Glo ATP depletion luminescence
[7] = biological target: Protein kinase 7 (PK7), Plasmodium falciparum 3D7 (PF3D7_0213400) (UniProt Q7YTF7); assay: inhibition of Plasmodium PK7 catalytic activity – biochemical, TCAMS antimalarial set, Kinase-Glo luminescence (AID 1159587); conditions: recombinant PfPK7, Kinase-Glo ATP depletion luminescence
[8] = biological target: Calcium-dependent protein kinase 4 (Plasmodium falciparum (isolate 3D7)) (UniProt Q8IBS5); assay: PfCDPK4 kinase inhibitors, biochemical, TCAMS library (AID 1159588; cut-off not given, nearly all actives have IC50 up to about 0.91 µM); conditions: recombinant PfCDPK4, Kinase-Glo ATP depletion luminescence
Sequence of Calcium-dependent protein kinase 4 (Plasmodium falciparum (isolate 3D7)) (Q8IBS5 whole entry, looked up): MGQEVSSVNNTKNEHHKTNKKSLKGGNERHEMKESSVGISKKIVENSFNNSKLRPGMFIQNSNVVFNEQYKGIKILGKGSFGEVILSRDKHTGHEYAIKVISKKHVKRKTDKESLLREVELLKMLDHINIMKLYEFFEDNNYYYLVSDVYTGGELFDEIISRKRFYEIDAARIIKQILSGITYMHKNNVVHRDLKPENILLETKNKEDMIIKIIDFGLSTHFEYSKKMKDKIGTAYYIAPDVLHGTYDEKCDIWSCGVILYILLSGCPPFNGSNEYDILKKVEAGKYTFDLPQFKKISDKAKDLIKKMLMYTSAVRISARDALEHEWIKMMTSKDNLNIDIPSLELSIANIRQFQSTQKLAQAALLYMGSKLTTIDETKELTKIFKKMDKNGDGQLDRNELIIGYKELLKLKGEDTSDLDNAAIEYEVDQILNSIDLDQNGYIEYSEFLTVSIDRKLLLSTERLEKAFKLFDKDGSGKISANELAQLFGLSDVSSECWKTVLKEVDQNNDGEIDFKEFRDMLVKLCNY

Sequence of Plasmodium falciparum protein kinase 6 (PK6, PF3D7_1337100) (Q8IDW1 1-305): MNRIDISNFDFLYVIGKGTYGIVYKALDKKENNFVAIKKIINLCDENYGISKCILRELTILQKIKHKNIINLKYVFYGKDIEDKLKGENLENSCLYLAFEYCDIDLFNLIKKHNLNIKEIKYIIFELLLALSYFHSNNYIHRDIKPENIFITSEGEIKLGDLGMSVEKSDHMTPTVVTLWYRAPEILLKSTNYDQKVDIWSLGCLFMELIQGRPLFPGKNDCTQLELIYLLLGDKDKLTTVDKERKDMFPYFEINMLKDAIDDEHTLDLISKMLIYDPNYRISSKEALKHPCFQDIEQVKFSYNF
Sequence of Protein kinase 7 (PK7), Plasmodium falciparum 3D7 (PF3D7_0213400) (Q7YTF7 1-343): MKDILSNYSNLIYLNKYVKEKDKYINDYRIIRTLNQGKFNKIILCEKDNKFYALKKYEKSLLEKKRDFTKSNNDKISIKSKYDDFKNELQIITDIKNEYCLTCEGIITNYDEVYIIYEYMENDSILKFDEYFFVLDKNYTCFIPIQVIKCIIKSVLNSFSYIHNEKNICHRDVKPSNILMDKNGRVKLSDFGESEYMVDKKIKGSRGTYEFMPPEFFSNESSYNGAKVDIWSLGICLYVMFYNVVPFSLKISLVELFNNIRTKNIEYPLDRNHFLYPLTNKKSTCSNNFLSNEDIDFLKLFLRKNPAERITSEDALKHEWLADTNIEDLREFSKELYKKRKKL
Sequence of Calcium-dependent protein kinase 1 (Plasmodium falciparum (isolate 3D7)) (P62344 whole entry, looked up): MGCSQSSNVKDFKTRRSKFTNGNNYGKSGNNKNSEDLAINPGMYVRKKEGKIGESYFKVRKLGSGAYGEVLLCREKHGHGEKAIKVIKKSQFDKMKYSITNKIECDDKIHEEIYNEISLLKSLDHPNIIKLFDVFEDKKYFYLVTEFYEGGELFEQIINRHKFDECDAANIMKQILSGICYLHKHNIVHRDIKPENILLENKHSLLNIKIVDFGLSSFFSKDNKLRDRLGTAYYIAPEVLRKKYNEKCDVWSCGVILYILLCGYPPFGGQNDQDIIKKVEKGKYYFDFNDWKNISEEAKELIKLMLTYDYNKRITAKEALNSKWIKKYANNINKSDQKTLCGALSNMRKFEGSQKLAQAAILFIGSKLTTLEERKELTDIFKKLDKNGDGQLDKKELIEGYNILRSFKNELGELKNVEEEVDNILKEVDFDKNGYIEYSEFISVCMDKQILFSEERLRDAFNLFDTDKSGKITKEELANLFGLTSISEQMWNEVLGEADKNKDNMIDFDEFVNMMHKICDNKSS
Sequence of L-lactate dehydrogenase (Plasmodium falciparum (isolate CDC / Honduras)) (Q27743 whole entry, looked up): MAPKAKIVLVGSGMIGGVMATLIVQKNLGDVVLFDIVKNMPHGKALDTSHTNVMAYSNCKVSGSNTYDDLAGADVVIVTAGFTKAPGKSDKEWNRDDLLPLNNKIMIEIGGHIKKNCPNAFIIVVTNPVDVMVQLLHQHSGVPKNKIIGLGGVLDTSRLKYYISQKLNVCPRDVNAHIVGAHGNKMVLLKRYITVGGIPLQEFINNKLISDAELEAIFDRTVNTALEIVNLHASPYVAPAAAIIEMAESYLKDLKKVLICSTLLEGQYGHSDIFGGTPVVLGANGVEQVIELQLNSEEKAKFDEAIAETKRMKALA

Cc1nc2ccc(F)cc2n1C1CCN(C(=O)Cc2ccc(F)c(F)c2)CC1
inactive: inhibition [2] 2% | inhibition [3] 0% | outcome [5] | outcome [6] | outcome [7] | outcome [8]
active: growth inhibition [1] 99% | growth inhibition [4] 100%

COc1cc2ncnc(Nc3ccc(OCc4ccccc4Br)c(OC)c3)c2cc1OC
inactive: inhibition [2] 11% | inhibition [3] -1% | outcome [5] | outcome [6] | outcome [7] | outcome [8]
active: growth inhibition [1] 62% | growth inhibition [4] 100%

COc1ccc2c(NN=Cc3cccc(Cl)c3)cc(C)nc2c1
inactive: inhibition [2] 3% | inhibition [3] 3% | outcome [5] | outcome [6] | outcome [7] | outcome [8]
active: growth inhibition [1] 99% | growth inhibition [4] 103%

Clc1ccc(CNC2CCN(CC3CCCCC3)CC2)cc1
inactive: growth inhibition [1] 15% | inhibition [2] 12% | inhibition [3] 5% | outcome [5] | outcome [6] | outcome [7] | outcome [8]
active: growth inhibition [4] 92%

c1ccc(C2CCC(N3CCC(N4CCCC4)CC3)CC2)cc1 (stereo not drawn)
inactive: growth inhibition [1] 46% | inhibition [2] 9% | inhibition [3] -2% | outcome [5] | outcome [6] | outcome [7] | outcome [8]
active: growth inhibition [4] 102%

COc1cc2nc(NCCc3ccccc3)nc(NCc3cnn(C)c3C)c2cc1OC
active: growth inhibition [1] 94% | growth inhibition [4] 99%
inactive: inhibition [2] 13% | inhibition [3] 0% | outcome [5] | outcome [6] | outcome [7] | outcome [8]

COc1ccc2ncc(F)c(CCN3CCC(NCc4cc(F)c5c(c4)OCCO5)CC3)c2n1
inactive: inhibition [2] 15% | inhibition [3] -5% | outcome [5] | outcome [6] | outcome [7] | outcome [8]
active: growth inhibition [1] 67% | growth inhibition [4] 100%

Clc1ccc2c(NCCc3ccccc3)ccnc2c1
active: growth inhibition [1] 99% | growth inhibition [4] 93%
inactive: inhibition [2] 31% | inhibition [3] -3% | outcome [5] | outcome [6] | outcome [7] | outcome [8]

COc1cc(CNCCCCCCNCc2cc(OC)c3ccccc3c2OC)c(OC)c2ccccc12
inactive: growth inhibition [1] 40% | inhibition [3] -2% | outcome [5] | outcome [6] | outcome [7] | outcome [8]
active: inhibition [2] 99% | growth inhibition [4] 102%

Cc1cccc(-c2ccc(NC(=O)C3CCN(Cc4cccc(O)c4)CC3)cc2)c1
inactive: inhibition [2] 21% | inhibition [3] 0% | outcome [5] | outcome [6] | outcome [7] | outcome [8]
active: growth inhibition [1] 64% | growth inhibition [4] 92%

COCC(C)n1c(SC(C)C(=O)Nc2cc([N+](=O)[O-])ccc2Cl)nc2ccccc2c1=O (stereo not drawn)
inactive: inhibition [2] -8% | inhibition [3] 2% | outcome [5] | outcome [6] | outcome [7] | outcome [8]
active: growth inhibition [1] 94% | growth inhibition [4] 95%

O=C(Nc1ccc(Cl)c(C(F)(F)F)c1)NC1CCN(CCCCCNC(=O)[C@@H]2C[C@H]2c2ccc(Cl)c(Cl)c2)CC1
active: inhibition [2] 79% | growth inhibition [4] 100%
inactive: growth inhibition [1] 41% | inhibition [3] -1% | outcome [5] | outcome [6] | outcome [7] | outcome [8]

CCCCCCN1CCN(Cc2cccc(NC(=O)c3cc4ccccc4s3)c2)CC1
inactive: inhibition [2] 20% | inhibition [3] -1% | outcome [5] | outcome [6] | outcome [7] | outcome [8]
active: growth inhibition [1] 68% | growth inhibition [4] 93%

CN(C)CCOc1ccc(N2CCN(CCCCNC(=O)c3ccc(/C=C/c4cc(Cl)cc(Cl)c4)cc3)CC2)cc1
inactive: inhibition [3] 1% | outcome [5] | outcome [6] | outcome [7] | outcome [8]
active: growth inhibition [1] 84% | inhibition [2] 97% | growth inhibition [4] 98%

CCCc1cc(Cc2cnc(N)nc2N)cc(OC)c1OC
active: growth inhibition [4] 87%
inactive: growth inhibition [1] 4% | inhibition [2] 2% | inhibition [3] 6% | outcome [5] | outcome [6] | outcome [7] | outcome [8]

Cc1nc(N)nc(N)c1Oc1cccc(Cl)c1
inactive: growth inhibition [1] -3% | inhibition [2] 49% | inhibition [3] 3% | outcome [5] | outcome [6] | outcome [7] | outcome [8]
active: growth inhibition [4] 94%

CCCC(CNCc1cccc(SC(F)(F)F)c1)CNc1cc(=O)c2ccccc2[nH]1 (stereo not drawn)
active: growth inhibition [1] 87% | growth inhibition [4] 101%
inactive: inhibition [2] 5% | inhibition [3] 5% | outcome [5] | outcome [6] | outcome [7] | outcome [8]

Nc1nc2c(ncn2OC[C@H](CO)OCP(=O)(O)O)c(=O)[nH]1
inactive: inhibition [2] 5% | inhibition [3] -4% | outcome [5] | outcome [6] | outcome [7] | outcome [8]
active: growth inhibition [1] 61% | growth inhibition [4] 94%

O=S(=O)(NCCN1CCCC1)c1cccc(-c2cccc(CNCc3ccccc3)c2)c1
active: growth inhibition [1] 73% | growth inhibition [4] 97%
inactive: inhibition [2] 32% | inhibition [3] -7% | outcome [5] | outcome [6] | outcome [7] | outcome [8]

CC(=O)Nc1cccc(C(=O)Nc2ccc(-c3cccc(-c4nc5c(C)cccc5[nH]4)c3)cc2)c1
inactive: inhibition [3] -4% | outcome [5] | outcome [6] | outcome [7] | outcome [8]
active: growth inhibition [1] 50% | inhibition [2] 86% | growth inhibition [4] 100%

COc1ccc(O)c(C(=O)c2cc(C(=O)NCCc3ccccc3)c(=O)n(CCc3ccccc3)c2)c1
active: growth inhibition [4] 97%
inactive: growth inhibition [1] 18% | inhibition [2] 11% | inhibition [3] -2% | outcome [5] | outcome [6] | outcome [7] | outcome [8]

CCN(CCO)CCc1cccc(Nc2nccc(-c3c(-c4ccc(NC(=O)C(C)(C)C)cc4)nn4ccccc34)n2)c1
inactive: inhibition [3] 4% | outcome [5] | outcome [6] | outcome [7] | outcome [8]
active: growth inhibition [1] 96% | inhibition [2] 62% | growth inhibition [4] 101%

CCNc1cc(C(=O)N[C@@H](Cc2ccccc2)[C@H](O)CNC2CCCC2)cc(N2CCCC2=O)c1
inactive: inhibition [2] 8% | inhibition [3] 2% | outcome [5] | outcome [6] | outcome [7] | outcome [8]
active: growth inhibition [1] 98% | growth inhibition [4] 98%

FC(F)(F)c1ccc2nc(-c3cccc(-c4ccc(CNCc5ccccc5)cc4)c3)[nH]c2c1
inactive: inhibition [2] 25% | inhibition [3] -4% | outcome [5] | outcome [6] | outcome [7] | outcome [8]
active: growth inhibition [1] 99% | growth inhibition [4] 101%

CC(C)c1cccc(C(C)C)c1NC(=O)NNC(=O)c1ccc(CCN2CCC(c3nc(COCC(F)(F)F)c(-c4ccc(F)cc4)o3)CC2)cc1
inactive: growth inhibition [1] 34% | inhibition [3] -2% | outcome [5] | outcome [6] | outcome [7] | outcome [8]
active: inhibition [2] 61% | growth inhibition [4] 88%

COc1cccc(OC)c1OCCCON1C(N)=NC(N)=NC1(C)C
inactive: inhibition [3] 1% | outcome [5] | outcome [6] | outcome [7] | outcome [8]
active: growth inhibition [1] 96% | inhibition [2] 53% | growth inhibition [4] 95%

C(=NNc1ccnc2ccccc12)c1ccncc1
inactive: growth inhibition [1] 27% | inhibition [2] 7% | inhibition [3] -2% | outcome [5] | outcome [6] | outcome [7] | outcome [8]
active: growth inhibition [4] 95%

CC1N=C(N)N=C(N)N1OCc1cccc2ccccc12 (stereo not drawn)
inactive: growth inhibition [1] 4% | inhibition [3] -2% | outcome [5] | outcome [6] | outcome [7] | outcome [8]
active: inhibition [2] 66% | growth inhibition [4] 93%

O=C(Nc1cccc(C(F)(F)F)c1)c1cccc2[nH]c(C(F)(F)F)nc12
inactive: inhibition [3] -7% | outcome [5] | outcome [6] | outcome [7] | outcome [8]
active: growth inhibition [1] 98% | inhibition [2] 81% | growth inhibition [4] 100%

c1ccc(-c2cc(NCc3cccc4ccccc34)c3[nH]ncc3n2)cc1
active: growth inhibition [4] 93%
inactive: growth inhibition [1] 5% | inhibition [2] 7% | inhibition [3] -8% | outcome [5] | outcome [6] | outcome [7] | outcome [8]

CN1CCC(C(=O)Nc2cccc(-c3ccc(-c4nc5ccccc5[nH]4)cc3)c2)CC1
active: growth inhibition [4] 82%
inactive: growth inhibition [1] 15% | inhibition [2] 7% | inhibition [3] 5% | outcome [5] | outcome [6] | outcome [7] | outcome [8]

CCCCc1cc(NCC)nc(Nc2ccc(F)cc2)n1
inactive: inhibition [2] 33% | inhibition [3] -1% | outcome [5] | outcome [6] | outcome [7] | outcome [8]
active: growth inhibition [1] 56% | growth inhibition [4] 98%

CON=C1CCC(Cn2ccnc2)(c2ccc(Cl)cc2Cl)CC1 (stereo not drawn)
active: growth inhibition [1] 56% | growth inhibition [4] 100%
inactive: inhibition [2] 7% | inhibition [3] -5% | outcome [5] | outcome [6] | outcome [7] | outcome [8]

COc1ccc2nccc(NC(=O)N3CCC(NCc4cc5c(F)ccc(F)c5[nH]4)CC3)c2n1
active: growth inhibition [4] 99%
inactive: growth inhibition [1] 40% | inhibition [2] 6% | inhibition [3] -2% | outcome [5] | outcome [6] | outcome [7] | outcome [8]

Cc1cc(NCCc2ccccc2)nc(/N=C(\N)Nc2cccc(Cl)c2)n1
active: growth inhibition [1] 100% | growth inhibition [4] 101%
inactive: inhibition [2] 24% | inhibition [3] 4% | outcome [5] | outcome [6] | outcome [7] | outcome [8]

N#CC1(c2ccccc2)CCN(c2nc(NCCCN3CCCC3=O)nc(N3CCCC4CCCCC43)n2)CC1 (stereo not drawn)
inactive: inhibition [2] -2% | inhibition [3] 3% | outcome [5] | outcome [6] | outcome [7] | outcome [8]
active: growth inhibition [1] 92% | growth inhibition [4] 95%

CC(C)=CCN1CCC(C(=O)Nc2ccc(-c3nc4ccccc4[nH]3)cc2)CC1
inactive: growth inhibition [1] -1% | inhibition [2] -2% | inhibition [3] -3% | outcome [5] | outcome [6] | outcome [7] | outcome [8]
active: growth inhibition [4] 95%

CC(=O)Nc1cccc(-c2cnc(N)c3cc(-c4ccc5c(c4)OCO5)ccc23)c1
active: growth inhibition [1] 93% | inhibition [2] 100% | growth inhibition [4] 99%
inactive: inhibition [3] -4% | outcome [5] | outcome [6] | outcome [7] | outcome [8]

COC(=O)c1ccc(CCCNCC(O)c2cccc(C(F)(F)F)c2)cc1 (stereo not drawn)
inactive: inhibition [2] 0% | inhibition [3] 4% | outcome [5] | outcome [6] | outcome [7] | outcome [8]
active: growth inhibition [1] 88% | growth inhibition [4] 97%

COc1ccc2c(NN=Cc3cccc(F)c3)cc(C)nc2c1
active: growth inhibition [1] 100% | growth inhibition [4] 101%
inactive: inhibition [2] 17% | inhibition [3] -4% | outcome [5] | outcome [6] | outcome [7] | outcome [8]

CCN(CCNS(C)(=O)=O)c1ccc(N)c(C)c1
active: growth inhibition [4] 91%
inactive: growth inhibition [1] 11% | inhibition [2] -4% | inhibition [3] -4% | outcome [5] | outcome [6] | outcome [7] | outcome [8]
